The nature of experiment [1]: Cell Viability - Jurkat (AID 426;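 active means dose-dependent loss of cell ATP signal giving a full or clear fitted curve, ranked by lower potency value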;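 further: potency means the concentration at half of the fitted maximal effect; cells exposed to compound for 40 hours at 37 °C before ATP read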). The note with it: qHTS. The gist of the method: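 Cells of the human T-cell leukemia line Jurkat (E6-1) are seeded at 5000 per well, treated with compound across a concentration range for 40 hours at 37 °C, then lysed with CellTiter-Glo; luminescence reports ATP.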
Experiment [2] is described as follows: Cell Viability - Hek293 (AID 427;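 active means compounds whose dose-response curve shows a full or clear partial loss of cell viability, called from curve shape rather than a numeric limit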;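 further: potency means the concentration at half of the fitted maximal effect; cells exposed to compound for 40 hours at 37 °C before reading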). The settings on record: qHTS. The gist of the method:
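AC50 values derive from Hill-modelled concentration-response of ATP-based luminescence, normalized between DMSO-only and 100 uM tamoxifen controls. Cells were exposed in complete culture medium for 40 hr at 37 °C before detection.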

In experiment [3] the target is Mitogen-activated protein kinase 10 (Mus musculus) (UniProt Q61831). In words: JNK3 AlphaScreen Assay (AID 530; active means well fitted curve in either direction with a large enough effect, not every such curve was filed as active;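 further: kinase came from lysate of stimulated human HepG2 cells; signal reports phosphorylation of biotinylated GST-cJun 1-79 at Ser73 with 10 µM ATP; on the % scale 0 is the no-effect control and ±100 the full control effect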). The gist of the method: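 qHTS titrations with 15 min compound pre-incubation before adding ATP (10 uM final). Read-out: AlphaScreen of Ser73-phosphorylated biotin-GST-cJun using HepG2 lysate JNK3 activated by IL-1β and TNFα.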
A short description of experiment [4]: Cell Viability - NIH 3T3 (AID 541).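 Further: plate controls were DMSO alone for no effect and tamoxifen positive control for full effect; nearly all actives have a fitted effect of over 25% in size.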 The settings on record: NIH 3T3 cell viability, qHTS; activity change, negative = cytotoxicity: at 92.2 µM (top of the series). The gist of the method:
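Cells seeded at 1000/well, rested 5 hr at 37 °C, then dosed and incubated 40 hr at 37 °C. CellTiter-Glo added, 20 min room temperature, luminescence read. AC50 by Hill fit.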
Background: In qHTS, concentration-response curves come from the screen itself.

Experiment [5] is described as follows: Cell Viability - H-4-II-E (AID 543). Further: on the % scale 0 is the no-effect control and ±100 the full control effect; nearly all actives have a fitted effect of over 35% in size. In outline: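 Cells seeded at 1500 per well and rested 5 hr; compounds added; 40 hr incubation at 37 °C; CellTiter-Glo added, 20 min at room temperature; luminescence read. Hill-equation fits gave AC50.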
The nature of experiment [6]: Cellular Toxicity (caspase-3) NIH 3T3 (AID 666).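 Further: caspase signal read after 16 h compound exposure; 0% = DMSO basal and 100% = 100 µM tamoxifen stimulation.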 In outline: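 Cells were plated at 1000 per well and incubated 5 hr at 37°C, then compound was added for 16 hr. Caspase-Glo 3/7 reagent followed for 20 min at room temperature before luminescence was read.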
Experiment [7] can be described thus: Cell Viability - LYMP2-004 (AID 966).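 Further: plate controls were DMSO only for no effect and tetraoctylammonium bromide control for full effect; nearly all actives have a fitted effect of over 65% in size.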 The gist of the method:
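qHTS cytotoxicity: human lymphoblastoid line, 24 hr compound treatment, 37 C, complete medium. Viability read as cellular ATP via luciferase luminescence; tetraoctylammonium bromide served as positive control.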

Experiment [8] can be described thus: Cell Viability - LYMP2-019 (AID 973).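 Further: 0% = DMSO alone and full effect = 92 µM tetraoctylammonium bromide; nearly all actives have a fitted effect of over 55% in size.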 In outline:
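Cytotoxicity is scored as a concentration-dependent drop in cellular ATP after cells (2500/well) receive compound for 24 hr at 37 C. Tetraoctylammonium bromide serves as positive control.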

Experiment [9] is described as follows: Cell Viability - LYMP2-021 (AID 974).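 Further: compound exposure lasts 24 hours at 37 °C; on the % scale 0 is the no-effect control and ±100 the full control effect; nearly all actives have a fitted effect of over 55% in size.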 In outline: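 Loss of cellular ATP, measured with a luciferase-based CellTiter-Glo readout, serves as the toxicity signal in human lymphoblastoid cells treated for 24 hours at 37 C. Potency is reported as AC50 from a standard Hill model.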
The nature of experiment [10]: Cell Viability - LYMP2-023 (AID 975).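 Further: cellular ATP measured by luciferase luminescence as viability proxy; plate controls were DMSO only for no effect and 92 µM tetraoctylammonium bromide control for full effect; nearly all actives have a fitted effect of over 55% in size.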 In outline:
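Steps: seed 2500 human lymphoblastoid cells per well, incubate 5 hr at 37 C, add compound for 24 hr at 37 C, add CellTiter-Glo, hold 30 min at room temperature, read luminescence. AC50 derived by Hill modelling.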

A short description of experiment [11]: Cell Viability - LYMP2-002 (AID 977).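 Further: compound exposure lasted 24 h at 37 °C; plate controls were DMSO only for no effect and 92 µM tetraoctylammonium bromide for full effect.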 In outline: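 Human lymphoblastoid cells (2500/well) in complete medium were preincubated 5 hr at 37 C, then exposed to compounds for 24 hr at 37 C. Intracellular ATP was read by CellTiter-Glo luminescence; AC50 came from Hill-equation concentration-response fits.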
A short description of experiment [12]: Cell Viability - LYMP2-007 (AID 979).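 Further: cells exposed to compound for 24 h before reading; 0% = DMSO only and the negative end = 92 µM tetraoctylammonium bromide; nearly all actives have a fitted effect of over 60% in size.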 The gist of the method: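 Cells are seeded at 2500 per well and rested 5 hr. Compounds are then added over a concentration series for 24 hr at 37 C. CellTiter-Glo is added for 30 min at room temperature before luminescence reading.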
Experiment [13] in a line: Cell Viability - LYMP2-014 (AID 983).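 Further: plate controls were DMSO only for no effect and 92 µM tetraoctylammonium bromide for full effect; nearly all actives have a fitted effect of over 50% in size.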 In outline: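 Cells are plated at 2500/well and left 5 hr at 37 C. Compounds are added across a concentration range and incubated 24 hr at 37 C in complete medium. CellTiter-Glo is added, and luminescence is read after 30 min at room temperature.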
The nature of experiment [14]: Cell Viability - LYMP2-018 (AID 985).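 Further: compound exposure lasted 24 hr at 37 °C; plate controls were DMSO only for no effect and tetraoctylammonium bromide at 92 µM for full effect; nearly all actives have a fitted effect of over 50% in size.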 In outline: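 Seed 2500 lymphoblastoid cells per well, incubate 5 hr at 37 C, add compound and incubate 24 hr at 37 C, add CellTiter-Glo, wait 30 min at room temperature, then read luminescence.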
Experiment [15] can be described thus: Cell Viability - LYMP2-020 (AID 986).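 Further: plate controls were DMSO only for no effect and tetraoctylammonium bromide at 92 µM for full effect; nearly all actives have a fitted effect of over 55% in size.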 In outline:
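Seed 2500 cells per well and incubate 5 hr at 37 C. Add compounds at a concentration series and incubate 24 hr at 37 C. Add CellTiter-Glo, wait 30 min at RT, read luminescence, and fit a Hill curve for AC50.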

Experiment [16] is described as follows: Cell Viability - LYMP2-022 (AID 987). In outline: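 Cells were seeded at 2500 per well, rested 5 hr at 37 C, and treated with titrated compounds for 24 hr at 37 C. Cellular ATP was then quantified by luciferase luminescence, and AC50 values were derived from Hill-modelled concentration-response curves.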
The nature of experiment [17]: Cell Viability - LYMP2-026 (AID 989). Further: on the % scale 0 is the no-effect control and ±100 the full control effect; nearly all actives have a fitted effect of over 50% in size. The gist of the method: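 Cells are seeded at 2500 per well and held 5 hr at 37 C. Compounds are added in concentration series for 24 hr, then CellTiter-Glo reagent is applied and luminescence read.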
Experiment [18] can be described thus: qHTS assay for small molecule agonists of retinoid X receptor alpha signaling (AID 588544). The settings on record: HEK293T RXRa-UAS-bla, beta-lactamase reporter, 18 h; 530 nm emission.
Experiment [19] in a line: qHTS assay for small molecule antagonists of retinoid X receptor alpha signaling (AID 588546).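 Further: cells stimulated with 9-cis-retinoic acid as agonist; on the % scale 0 is the no-effect control and ±100 the full control effect.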 The settings on record: HEK293T RXRa-UAS-bla, beta-lactamase ratio, antagonist mode; measured here: W530 green channel, cytotoxicity proxy. In outline:
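Beta-lactamase reporter inhibition, read as CCF4 fluorescence ratio (ex 405, em 460/530 nm) after 2 h at RT. HEK293T UAS-bla cells, 2500/well, were stimulated with 9-cis-RA at 500 or 100 nM final alongside test compound for 18 h at 37 C.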

Experiment [20] deals with Voltage-gated inwardly rectifying potassium channel KCNH2 (Homo sapiens) (UniProt Q12809). Nature of the experiment: qHTS Assay for Small Molecule Inhibitors of the Human hERG Channel Activity (AID 588834).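 Further: U2OS cells transduced with hERG by BacMam; top concentration of the series differs between compounds; on the % scale 0 is the no-effect control and ±100 the full control effect; lower thallium flux fluorescence means stronger hERG block; nearly all actives have a fitted effect of over 50% in size.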 The gist of the method: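 Cells were infected with hERG-BacMam virus for 4 hrs at room temperature, grown overnight, then seeded at 2000/well. After dye loading and roughly 10 min compound treatment, thallium influx was triggered and fluorescence recorded.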

Values joined by “and” are separate entries in the source; they are usually repeats but may differ in a detail not shown here. Identical values can stand only once. Inconclusive results are not listed. Active and inactive are the calls of the source. Unless noted, the call rests on the fitted dose curve; in most records, active means well fitted curve in the direction sought with a large enough effect; inconclusive means small, poorly fitted or top-dose-only effect, or another doubt; inactive means no such curve, though single readings can be large; an effect the other way counts as inactive or inconclusive.

Chain of Voltage-gated inwardly rectifying potassium channel KCNH2 (Homo sapiens) (Q12809 whole entry, looked up): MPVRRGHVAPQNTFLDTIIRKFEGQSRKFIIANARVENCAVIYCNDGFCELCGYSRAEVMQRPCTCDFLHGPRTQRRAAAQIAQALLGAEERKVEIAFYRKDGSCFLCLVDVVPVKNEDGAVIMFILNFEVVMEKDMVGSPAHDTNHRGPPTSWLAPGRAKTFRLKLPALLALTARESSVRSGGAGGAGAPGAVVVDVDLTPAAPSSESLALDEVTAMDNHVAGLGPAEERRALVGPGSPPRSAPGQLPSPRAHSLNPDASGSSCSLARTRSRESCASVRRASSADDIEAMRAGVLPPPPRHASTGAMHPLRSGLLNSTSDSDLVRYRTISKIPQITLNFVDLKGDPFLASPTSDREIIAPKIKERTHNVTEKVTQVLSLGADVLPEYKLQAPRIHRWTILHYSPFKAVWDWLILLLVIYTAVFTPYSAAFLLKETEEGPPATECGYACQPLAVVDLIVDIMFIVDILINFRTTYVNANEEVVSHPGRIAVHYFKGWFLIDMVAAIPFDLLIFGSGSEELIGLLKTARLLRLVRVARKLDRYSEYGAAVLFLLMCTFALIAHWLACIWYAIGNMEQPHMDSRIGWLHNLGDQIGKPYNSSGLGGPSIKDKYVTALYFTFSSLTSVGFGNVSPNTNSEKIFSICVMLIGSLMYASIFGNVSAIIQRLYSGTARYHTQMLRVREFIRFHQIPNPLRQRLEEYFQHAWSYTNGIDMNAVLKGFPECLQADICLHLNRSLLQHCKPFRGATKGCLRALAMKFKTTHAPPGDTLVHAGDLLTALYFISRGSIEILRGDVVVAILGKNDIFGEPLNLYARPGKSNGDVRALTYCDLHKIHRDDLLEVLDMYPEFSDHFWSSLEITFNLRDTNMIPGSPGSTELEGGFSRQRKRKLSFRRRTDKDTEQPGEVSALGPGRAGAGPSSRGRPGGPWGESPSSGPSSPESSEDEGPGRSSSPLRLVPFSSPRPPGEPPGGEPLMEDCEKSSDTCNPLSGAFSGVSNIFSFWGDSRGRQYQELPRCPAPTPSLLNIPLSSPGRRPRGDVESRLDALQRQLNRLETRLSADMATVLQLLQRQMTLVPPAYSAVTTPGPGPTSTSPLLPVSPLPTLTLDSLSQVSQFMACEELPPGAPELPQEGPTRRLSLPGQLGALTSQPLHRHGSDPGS

On to `C1CCC2CCCCC2C1` (stereo not given), for which the Potency in experiment [1] and in experiment [2] was > 92 µM (inactive) throughout. The molecule was called inactive in [3] and in experiment [6]. Moreover, in [4], the activity change, negative = cytotoxicity is -13.5% (inactive). The Potency result in experiment [5], in experiment [7], in experiment [8], in [9], in experiment [10] and in experiment [11] was “inactive” in each case. Besides, the Potency result in experiment [12], in [13], in experiment [14], in experiment [15], in experiment [16] and in [17] was “inactive” in each case. Besides, the Potency result in experiment [20] was “inactive”. Moreover, the max response in [18] is -13.4%; in experiment [19], -2.39%.
For `Cc1cccc([N+](=O)[O-])c1`, the Potency in experiment [1] and in experiment [2] was > 92 µM (inactive) each time. Further, the result in experiment [3] and in [6] was inactive. The activity change, negative = cytotoxicity in [4] was -17.5% (inactive). For the same molecule, the Potency entry in experiment [5], in experiment [7], in experiment [8], in experiment [9], in [10] and in experiment [11] was “inactive” throughout. The Potency result in experiment [12], in experiment [13], in [14], in [15], in [16] and in experiment [17] was “inactive” each time. Also, in experiment [20], the Potency entry is “inactive”. Moreover, the max response in [18] is 2.54% and -15.5%; in experiment [19], -5.54% and -8.46%.
In the case of `Cc1ccc(O)c(C)c1`, the Potency in experiment [1] and in experiment [2] was > 92 µM (inactive) in each case. The call in experiment [3] and in experiment [6] was inactive. Besides, the activity change, negative = cytotoxicity in [4] was 3.22% (inactive). Besides, the Potency result in experiment [5], in experiment [7], in experiment [8], in experiment [9], in experiment [10] and in experiment [11] was “inactive” in each case. Moreover, the Potency result in [12], in experiment [13], in [14], in experiment [15], in experiment [16] and in experiment [17] was “inactive” in each case. The Potency entry in experiment [20] was “inactive”. Further, the max response in experiment [18] was -1.3% and -5.42%; in [19], -12.5% and -7.89% and -6.08%.
On to `CN=C=S`, for which the Potency in [1] and in experiment [2] was > 92 µM (inactive) throughout. Also, the call in experiment [3] and in experiment [6] was inactive. For the same molecule, in experiment [4], the activity change, negative = cytotoxicity was 7.36% (inactive). Further, the Potency result in experiment [5], in experiment [7], in [8], in experiment [9], in [10] and in experiment [11] was “inactive” in each case. The Potency entry in experiment [12], in experiment [13], in experiment [14], in experiment [15], in [16] and in [17] was “inactive” in each case. In experiment [20], the Potency entry was “inactive”. Besides, the max response in [18] was -13.3% and 3.16%; in experiment [19] it was -16.3% and -0.556%.
On to `C=CCOC(=O)c1ccccc1N`, for which the Potency in experiment [1] and in [2] was > 92 µM (inactive) in each case. Further, the call in experiment [3] and in experiment [6] was inactive. The activity change, negative = cytotoxicity in experiment [4] is -10.8% (inactive). Also, the Potency result in [5], in experiment [7], in experiment [8], in [9], in experiment [10] and in experiment [11] was “inactive” throughout. The Potency result in experiment [12], in experiment [13], in [14], in experiment [15], in experiment [16] and in experiment [17] was “inactive” in each case. Further, the Potency entry in [20] was “inactive”. For the same molecule, the results for the max response in experiment [18] and in [19] were 1.54% and -12.2%, respectively.
On to `Nc1ccccc1Cl`, for which the Potency in [1] and in experiment [2] was > 92 µM (inactive) in each case. Also, the molecule was called inactive in experiment [3] and in experiment [6]. Further, the activity change, negative = cytotoxicity in experiment [4] is -1.33% (inactive). Further, the Potency result in experiment [5], in experiment [7], in experiment [8], in experiment [9], in [10] and in experiment [11] was “inactive” each time. For the same molecule, the Potency result in experiment [12], in experiment [13], in experiment [14], in [15], in experiment [16] and in experiment [17] was “inactive” in each case. Moreover, the Potency result in experiment [20] was “inactive”. For the same molecule, the max response in experiment [18] was -4.32%; in experiment [19], -3.04%.
